Compound activity: PubChem, National Center for Advancing Translational Sciences (NCATS)
p53 reactivation = qHTS assay for re-activators of p53 using a Luc reporter; H1299 p53-A138V BP100-luciferase reporter, luminescence, 24 h; Potency, µM (top dose mostly 92.2 µM), most hits filed as activators; actives 0.063% (n = 320,000); AID 504706, 2011; also: nearly all actives have a fitted effect of over 45% in size
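H1299 (p53-null), stable ts p53-A138V + BP100-Luc; 1000 cells/well, Opti-MEM/10% FBS; cpd 4 pt, 1:5; 24 h, 37 deg C, 5% CO2; detection reagent 10 min RT; luminescence.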
USP2a inh = qHTS Assay for Inhibitors of Ubiquitin-specific Protease USP2a Using CHOP2 as the Reporter; Ubiquitin carboxyl-terminal hydrolase 2 (Homo sapiens), O75604; USP2 core, Ub-CHOP2 coupled fluorogenic reporter, 485/531; Potency, µM (top dose mostly 38.3 µM), hits mostly inhibitors; actives 0.01% (n = 330,000); AID 463254, 2010
Target sequence (O75604 whole entry, looked up): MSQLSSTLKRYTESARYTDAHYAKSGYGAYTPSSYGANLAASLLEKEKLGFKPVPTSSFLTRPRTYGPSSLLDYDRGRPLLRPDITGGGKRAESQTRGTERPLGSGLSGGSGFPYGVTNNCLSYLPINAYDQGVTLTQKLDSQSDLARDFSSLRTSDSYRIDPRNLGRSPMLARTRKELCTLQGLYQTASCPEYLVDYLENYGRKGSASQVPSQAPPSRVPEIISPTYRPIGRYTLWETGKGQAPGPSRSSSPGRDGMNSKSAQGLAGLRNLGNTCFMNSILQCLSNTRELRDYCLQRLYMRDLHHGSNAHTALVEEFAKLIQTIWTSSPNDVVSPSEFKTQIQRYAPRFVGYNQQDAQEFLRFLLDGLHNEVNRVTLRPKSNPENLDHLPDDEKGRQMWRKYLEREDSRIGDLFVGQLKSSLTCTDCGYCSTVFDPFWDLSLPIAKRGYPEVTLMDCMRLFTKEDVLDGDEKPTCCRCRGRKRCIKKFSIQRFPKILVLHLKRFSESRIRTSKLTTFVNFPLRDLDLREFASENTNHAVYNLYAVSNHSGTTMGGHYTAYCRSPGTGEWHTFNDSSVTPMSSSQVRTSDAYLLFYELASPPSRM
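Deubiquitinase activity read as fluorescence (485/531 nm) after Ub-CHOP2 cleavage activates the enterokinase reporter on its substrate; USP2 core 10nM, Ub-CHOP2 and substrate 25nM each, 30min compound preincubation then 60min RT; data normalized to NEM, curves fitted.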
ClpP mod = qHTS Assay for Activators of ClpP; purified B. subtilis ClpP, FRET peptide cleavage, 20 min; Potency, µM (top dose mostly 57.5 µM); actives 1.9% (n = 340,000); AID 651965, 2013; active = well fitted falling curve with a large enough effect; inconclusive = small, poorly fitted or top-dose-only effect; inactive = no such curve, though single readings can be large or run the other way; also: the source files actives as falling curves though it sought activators and does not explain the sign; nearly all actives have a fitted effect of over 65% in size
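Purified B. subtilis ClpP, 10 microg/mL final in Tris/HCl pH8 with KCl, BSA, glycerol and Tween-20, cleaved an Abz/nitrotyrosine-quenched decapeptide. Fluorescence (ex 320, em 430) was read at 0 and 20 min at room temperature. Delta was normalized to 5.8 microM ADEP and DMSO/no-enzyme controls.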
a7 integrin act = qHTS for Activators of Integrin-Mediated Alleviation for Muscular Dystrophy | alpha7betagal myoblasts, beta-gal FDG fluorescence, 48 h | Potency, µM (doses to about 38.3 µM), actives largely listed as activators | actives 0.064% (n = 350,000); also: nearly all actives have a fitted effect of over 60% in size
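alpha7betagal+/- myoblasts (passage 13, 250/well) treated 48 h at 37C with compounds at 1:260 dilution of DMSO stock. Lysed, then beta-galactosidase activity read as FDG fluorescence (ex 480/em 540) after 30 min, with pre-read for autofluorescence.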
Eya2 inh = qHTS Assay for Inhibitors of the Phosphatase Activity of Eya2 | Protein phosphatase EYA2 (Homo sapiens), O00167 | recombinant Eya2, OMFP fluorescence dephosphorylation (OMFP is methylfluorescein phosphate) | Potency, µM (titrated, usually from 76.9 µM), most hits filed as inhibitors | actives 0.006% (n = 330,000)
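Eya2 protein (added as 0.2 uM solution) was preincubated with compound for 10 min at ambient temperature in 50 mM HEPES pH 7.5, 50 mM NaCl, 5 uM MgCl2, 0.05% BSA, 1 mM DTT. OMFP (added at 50 uM) then reacted 10 min; fluorescence read at 485/525 nm.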
Mm-Cpn inhibitor = Inhibitors of TCP-1 ring complex (TRiC) of Methanococcus maripaludis (MmCpn): qHTS; Chaperonin Mm-Cpn (Methanococcus maripaludis); purified Mm-Cpn ATPase, ADP Transcreener TR-FRET; Potency, µM (series often up to 76.9 µM), usual class: inhibitors; actives 0.031% (n = 330,000); AID 504842, 2011; also: nearly all actives have a fitted effect of over 80% in size
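Eu-cryptate anti-ADP/ADP-d2 competition gives a ratio inversely related to ADP. Enzyme at 25 nM was pre-exposed to compound for 10 min, then given 10 uM ATP for 30 min, 37°C throughout.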
Numbers stand for hits. This excerpt belongs to a sample that is enriched for hits. Unless noted, calls follow the shape of the dose curve; as a rule, active = well fitted curve in the direction sought with a large enough effect; inconclusive = small, poorly fitted or top-dose-only effect, or another doubt; inactive = no such curve, though single readings can be large; an effect the other way counts as inactive or inconclusive.

For COc1ccccc1NC(=O)C1=C(C)Nc2c(C(=O)Nc3ccc(F)cc3)cnn2C1c1ccc(Cl)cc1 (centres undefined) the results were ClpP mod 28.2µM.
Screening CCCC(c1nnnn1CC(=O)OCC)N(Cc1cc2ccc(C)cc2[nH]c1=O)C1CCCC1 (centres undefined) returned p53 reactivation inactive, USP2a inh inactive, ClpP mod 17.8µM, a7 integrin act inactive, Eya2 inh inactive and Mm-Cpn inhibitor inactive.
`Cc1ccc(/C=C2\CCCC3=C2NC(=S)NC3c2ccc(C)cc2)cc1` (centres undefined) gave p53 reactivation inactive, USP2a inh inactive, ClpP mod 15.8µM, a7 integrin act inactive, Eya2 inh inactive and Mm-Cpn inhibitor inactive.
For Cc1cc(C(=O)N/N=C/c2cc(N=Nc3ccccc3)ccc2O)n[nH]1 the results were p53 reactivation 12.6µM, USP2a inh inactive, ClpP mod inactive, a7 integrin act inactive, Eya2 inh inactive and Mm-Cpn inhibitor inactive.
`COc1ccc(Cn2nnnc2C(c2ccccn2)N2CCN(c3ccc(O)cc3)CC2)cc1` (centres undefined) gave ClpP mod inactive.
For COc1cc(/C=C/C(=O)NCc2ccccn2)cc(OC)c1OC the results were p53 reactivation inactive, USP2a inh inactive, ClpP mod 25.1µM, a7 integrin act inactive, Eya2 inh inactive and Mm-Cpn inhibitor inactive.
Screening C#CCn1c(=NC(=O)c2cc(Cl)sc2Cl)sc2cc(S(N)(=O)=O)ccc21 returned p53 reactivation inactive, USP2a inh inactive, ClpP mod inconclusive, a7 integrin act inactive, Eya2 inh inactive and Mm-Cpn inhibitor 50.1µM.
Screening CCOC(=O)c1cc2c(=O)n3ccccc3nc2n(CCOC)c1=NC(=O)C(C)(C)Oc1ccc(Cl)cc1 returned ClpP mod inactive.
Screening COc1ccc(-c2oc3ccc(-c4cc(OC)c(OC)c(OC)c4)cc3c2-c2ccc(OC)nc2)cc1 returned p53 reactivation inactive, USP2a inh inactive, ClpP mod inactive, a7 integrin act inactive, Eya2 inh inactive and Mm-Cpn inhibitor inactive.
Screening Cc1ccc(NC(=O)c2c(NC(=O)Cc3ccccc3)sc3c2CCCC3)cc1 returned ClpP mod 22µM.
Screening Cc1ccc2c(C(=O)CNC3=NCCS3)c(C)[nH]c2c1 returned ClpP mod inactive.
`COc1ccc(-c2nn3c(-c4cc(-c5ccccc5)n[nH]4)nnc3s2)cc1` gave ClpP mod inactive.
For Cc1cccc(Cn2c(=O)n(CCc3ccccc3)c(=O)c3c(C)c(C)sc32)c1 the results were ClpP mod inactive.
CCOC(=O)c1cc(-c2ccc(C)cc2)n(CC(=O)Nc2ccccc2F)c1C was read as ClpP mod inactive.
Screening COc1ccc2oc(-c3ccccc3)c(C(N)=O)c2c1 returned p53 reactivation inactive, USP2a inh inactive, ClpP mod 32µM, a7 integrin act inactive, Eya2 inh inactive and Mm-Cpn inhibitor inactive.
`COC(=O)c1c(NC(=O)c2ccc(C)o2)sc2c1CCCCC2` gave p53 reactivation inconclusive, USP2a inh inactive, ClpP mod 32µM, a7 integrin act inactive, Eya2 inh inactive and Mm-Cpn inhibitor inactive.
